Assay outcomes as filed in PubChem.
The list is not random: actives were taken first. Their share in the collection is about 6%.
DRD3 agonist – qHTS of D3 Dopamine Receptor Agonist: qHTS | actives 0.58% (n = 410,000) | AID 652048, 2013 | max activation, % | D3R DiscoveRx beta-arrestin cells, luminescence, 90 min | D(3) dopamine receptor (Homo sapiens), P35462; in the data active = max activation above about 30%
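Agonist-mode cell screen: cells plated at 1500/well and incubated overnight at 37 °C, then exposed to library compounds for 90 min at 37 °C. Detection reagent was added for 30–60 min at room temperature, and luminescence was read.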
D3 antag – qHTS of D3 Dopamine Receptor Antagonist: qHTS | max response, negative = inhibition, % | D3R cells, DiscoveRx beta-arrestin luminescence, antagonist mode; stronger effect = lower value | D(3) dopamine receptor (Homo sapiens), P35462 | actives 2.5% (n = 360,000); in the data active = max response below about -50%; inconclusive = no clear call, values can overlap the other calls
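Cells plated overnight at 1500 cells/well, then exposed to library compounds with dopamine controls for 90 minutes at 37 degrees C. DiscoveRx reagent added for 30–60 minutes at room temperature; luminescence read, quantitative HTS format.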
D1 antag – Antagonist of Human D 1 Dopamine Receptor: qHTS. D(1A) dopamine receptor (Homo sapiens), P21728. HEK293 TREx D1 cells, calcium flux, dopamine EC80; stronger effect = lower value. activity change, negative = inhibition, % at 10 µM. actives 3.2% (n = 360,000). AID 504652, 2011; in the data active = activity change below about -30%
Target sequence (P21728 whole entry, looked up): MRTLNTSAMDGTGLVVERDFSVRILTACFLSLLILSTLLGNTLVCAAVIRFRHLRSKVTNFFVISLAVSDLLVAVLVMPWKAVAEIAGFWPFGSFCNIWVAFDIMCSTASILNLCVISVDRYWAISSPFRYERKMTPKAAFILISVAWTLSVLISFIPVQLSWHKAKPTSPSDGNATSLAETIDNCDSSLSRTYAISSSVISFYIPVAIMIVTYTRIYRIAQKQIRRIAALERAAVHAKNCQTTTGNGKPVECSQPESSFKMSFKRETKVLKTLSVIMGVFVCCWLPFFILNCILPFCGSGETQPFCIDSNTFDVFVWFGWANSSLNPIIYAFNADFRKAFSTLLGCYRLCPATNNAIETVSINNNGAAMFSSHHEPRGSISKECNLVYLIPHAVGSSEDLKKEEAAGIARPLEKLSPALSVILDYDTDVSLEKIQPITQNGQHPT
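Compound effects on dopamine-evoked calcium signalling were measured in tetracycline-induced HEK293 Trex D1 cells. Dopamine at EC80 followed a 180 s compound pre-read, and fluorescence was tracked kinetically for 180 s more.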
D1 agonist – Allosteric Agonists of the Human D1 Dopamine Receptor: qHTS; D(1A) dopamine receptor (Homo sapiens), P21728; HEK293 T-REx D1 cells, calcium flux, agonist mode; activation, % at 2 µM; actives 1% (n = 360,000); AID 504660, 2011; in the data active = activation above about 30%
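Agonism was scored from calcium flux recorded over 180 s (1 read/s) after pintool compound addition, following a 10-cycle baseline. Cells were inducible force-coupled HEK293 TREx D1, plated overnight at 30 C and loaded with no-wash calcium dye.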
D1 potentiator – Potentiators of Human D1 Dopamine Receptor: qHTS; D(1A) dopamine receptor (Homo sapiens), P21728; HEK293 TREx D1 cells, calcium flux, dopamine EC20 potentiation; potentiation, % at 10 µM; actives 0.036% (n = 360,000); AID 504651, 2011; in the data active = potentiation above about 30%
Numbers stand for hits; . = inactive; ? = inconclusive; / = not tested or not shown; ! = not confirmed by another sample.

SMILES	DRD3 agonist	D3 antag	D1 antag	D1 agonist	D1 potentiator
CCOc1ccc(CNC(=O)C2CCN(C(=O)N3CC(C)Oc4ccccc43)CC2)cc1 (stereo not drawn)	.	.	-38	.	.
Oc1ccc(Cl)cc1Cc1cc(Cl)ccc1O	.	.	.	111	.
Cc1cc(CCC(=O)O)c(C)cc1CCC(=O)O	.	-52	.	.	.
Cc1ccc(-c2c(C)sc3nc[nH]c(=O)c23)cc1C	.	.	-35	.	.
CCN(CC)c1ccc(/C=C(/C#N)C(=O)NC(C)C)o1	.	.	.	57	.
COc1cc(-c2n[nH]c(=S)n2/N=C/c2cccn2C)cc(OC)c1OC	.	.	-59	78	.
CCCC(c1nnnn1C(C)(C)C)N1CCN(c2ccccc2)CC1 (stereo not drawn)	.	.	.	.	.
CCCc1cc(C(=O)Nc2c(C)nn(Cc3c(Cl)cccc3Cl)c2C)no1	.	/	.	.	.
CCc1ccccc1Nc1cc(C(=O)NC(C)c2ccccc2)c2ccccc2n1 (stereo not drawn)	.	/	.	.	.
COc1ccccc1NC(=O)CSc1cn(CC(=O)N2CCCC2)c2ccccc12	.	/	.	.	.
O=C(c1ccncc1)N1N=C(C2CCCCC2)CC1(O)C(F)(F)F (stereo not drawn)	.	.	.	.	.
CCc1ccc(NC(=O)c2nnn(Cc3cccc(C(F)(F)F)c3)c2N)cc1	.	/	.	.	.
CCCOc1ccc(Oc2nc(NCC(C)C)nc(N(C)C)n2)nn1	.	/	.	.	.
CCc1ccc(S(=O)(=O)n2c(C)nc3ccccc32)cc1	.	.	.	.	.
O=C1C[C@@H]2c3c(cccc3CN1Cc1ccccc1F)C[C@@H](O)[C@H]2O	49.1	.	/	/	/
Cc1ccccc1N1CCN(C(=O)CN2C(=O)c3ccccc3C2=O)CC1	.	.	.	.	.
CCNC(=S)NS(=O)(=O)c1ccccc1	.	-58	.	.	.
Cc1cc(NC(=O)c2cc(Cl)ccc2Cl)ccc1-c1cc2ccccc2oc1=O	.	/	.	.	.
Cc1sc(NC(=O)/C=C/c2ccco2)c(C(=O)OC(C)C)c1C	32	.	.	.	.
CCc1ccc(NCc2cc3cc4c(cc3n(CC(=O)Nc3ccc(C)cc3)c2=O)OCO4)cc1	.	/	.	49	.
Cc1ccc(C)c(Nc2ccc3nonc3c2[N+](=O)[O-])c1	.	.	.	.	.
CCNC(=S)Nc1ccc(Cl)c([N+](=O)[O-])c1	.	.	-39.4	.	.
COc1ccc(CCNC(=O)c2cccc(Nc3nc4ccccc4nc3-n3nc(C)cc3C)c2)cc1OC	.	/	.	.	.
Cc1ccc(C)c(N2CCN(C(=O)CN3C(=O)c4ccccc4C3=O)CC2)c1	.	.	-35	.	.
CC(C)c1ccc(NC(=O)C(Cc2ccccc2)NS(=O)(=O)c2ccc3c(c2)oc(=O)n3C)cc1 (stereo not drawn)	.	/	-37	.	.
SMILES	DRD3 agonist	D3 antag	D1 antag	D1 agonist	D1 potentiator
CCCCn1c(CCc2ccccc2)nc2cc3[nH]c(=O)c(C(C)C)nc3cc21	.	.	-81.6	.	.
Cc1ccc(C)c(NC2=C(Cl)C(=O)OC2OC(=O)c2ccco2)c1 (stereo not drawn)	.	.	.	.	.
COc1cccc(CNC(=O)C2CCCN(S(=O)(=O)c3cn(C)cn3)C2)c1 (stereo not drawn)	.	/	.	.	.
C(=N\Nc1nc(Nc2ccccc2)nc(N2CCOCC2)n1)/c1c[nH]c2ccccc12	.	-62	.	.	.
CC(O)(c1cccnc1)c1nc(-c2cccc(C(F)(F)F)c2)cs1 (stereo not drawn)	38	.	/	/	/
CCOC(=O)c1scc(-c2ccccc2)c1S(=O)(=O)Nc1ccc(N(C)C)cc1	.	/	.	.	.
Cc1ccc(S(=O)(=O)N2CCN(C(=O)CN3CCCSc4ccccc43)CC2)cc1	.	-55	.	.	.
O=P(c1ccccc1)(c1ccccc1)c1ccccc1C(Br)Br	.	-67	/	/	/
CCOC(=O)N1CCN(C(=O)CSCc2nc(-c3ccccc3C)oc2C)CC1	.	.	-34	.	.
CN(C)CC(O)COc1cc2ccccc2cc1C(=O)N1CCCCC1 (stereo not drawn)	.	-59	.	.	.
COc1cc(NS(=O)(=O)c2ccc(NC(=S)NC(=O)/C=C/c3ccc(F)cc3)cc2)ncn1	.	.	.	.	.
COc1ccc(S(=O)(=O)NC2CC(=O)N(c3ccc(C)c(C)c3)C2)cc1C (stereo not drawn)	.	.	.	.	.
COc1cccc(CNC(=O)c2cc3c(s2)-c2c(C)cccc2OC3)c1	.	/	-36	.	.
Cc1ccsc1C1C(C#N)=C(N)Oc2n[nH]c(C)c21 (stereo not drawn)	.	.	.	.	.
CCCCC(=O)Nc1cccc(-c2nc3ccccc3s2)c1	.	/	.	.	.
O=C(Nc1cccc(Cl)c1)C1CCCN(S(=O)(=O)c2cnc[nH]2)C1 (stereo not drawn)	.	.	.	.	/
Cc1nc(Nc2ccccc2)c2oc3ccc(Cl)cc3c2n1	93	.	.	.	.
CCSc1nnc2n(N)c(=O)c3ccccc3n12	/	/	-85.4	.	.
COC(=O)C(C)NC(=O)N1CCN(c2nnc(C)c3c(C)n(-c4ccc(Cl)cc4)nc23)CC1 (stereo not drawn)	.	/	.	.	.
CSc1cccc(NC(=O)Nc2ccc(Cl)cc2)c1	.	?	-33	.	.
CC(=O)Nc1ccc(CN2CCCCCCC2)cc1	.	?	.	.	.
CCCCC(Sc1nc2cc3c(cc2c(=O)n1CCCC(=O)NCc1ccc(OC)cc1)OCO3)C(=O)OCC (stereo not drawn)	.	/	.	.	.
CCOC(=O)c1cccc(NC(=O)COc2ccc3c(C)cc(=O)oc3c2)c1	.	/	.	.	.
CC1CCN(CCCCOc2ccc(C(C)(C)C)cc2)CC1	.	-88	.	41	.
COc1ccc(-c2[nH]ncc2CN2CCC(OCc3ccccc3)CC2)c(F)c1	.	.	-52	.	.
CC(=O)c1cc(C(=O)N2CCCC(C(=O)c3ccc(Cl)cc3)C2)cs1 (stereo not drawn)	.	?	-33	.	.
FC(F)Sc1ccc(NC(=S)NC(c2ccccc2)c2ccccc2)cc1	.	.	.	.	.
Nc1c(-c2nc(-c3ccccc3)cs2)c2ccccn2c1C(=O)c1ccc2c(c1)OCO2	.	/	.	35	.
CCOC(=O)c1cccc(NC(=O)/C=C/c2ccc([N+](=O)[O-])cc2)c1	.	.	-44	.	.
COC(=O)C(NC(=O)CCc1c(C)nc2c(-c3ccccc3)c(C)nn2c1C)C(C)C (stereo not drawn)	.	/	.	.	.
